Source: PubChem BioAssay (several laboratories)
CYP2C19 act: human CYP2C19 activators, primary screen, biochemical, luminescence | activation factor at 5 µM | AID 1025, 2008 | 96,000 tested, under 10 active | Cytochrome P450 2C19 (Homo sapiens), P33261 | recombinant CYP2C19, luciferin-H EGE luminescence; stronger effect = higher value; 0 = fully inhibited enzyme, 1 = untreated enzyme;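 active = activation factor of at least 2 at 5 µM in the primary screen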;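 note: 0 = wells with 2.5 mM tranylcypromine and 1 = vehicle-only wells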
Target sequence (P33261 whole entry, looked up): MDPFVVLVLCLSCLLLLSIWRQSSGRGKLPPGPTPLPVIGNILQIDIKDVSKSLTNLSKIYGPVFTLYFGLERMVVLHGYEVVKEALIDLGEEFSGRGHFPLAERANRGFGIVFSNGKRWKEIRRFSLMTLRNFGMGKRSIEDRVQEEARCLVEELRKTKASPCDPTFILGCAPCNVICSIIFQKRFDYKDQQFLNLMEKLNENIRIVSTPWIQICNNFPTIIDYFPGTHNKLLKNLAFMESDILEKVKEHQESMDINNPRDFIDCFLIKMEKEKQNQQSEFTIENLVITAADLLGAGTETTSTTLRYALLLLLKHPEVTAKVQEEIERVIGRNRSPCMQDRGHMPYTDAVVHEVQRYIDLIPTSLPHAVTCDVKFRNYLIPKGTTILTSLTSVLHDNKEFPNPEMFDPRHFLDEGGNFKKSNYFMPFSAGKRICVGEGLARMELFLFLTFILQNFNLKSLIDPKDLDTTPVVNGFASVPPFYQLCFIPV
Cav3 T inh: Cav3.2 calcium influx blockers – cell-based, Fluo-4 calcium fluorescence, FDSS, MLSMR library, primary screen | Voltage-dependent T-type calcium channel subunit alpha-1H (Homo sapiens), O95180 | Cav3.2-expressing cells; stronger effect = lower value | B-score at 10 µM | 4% of 100,000 active | AID 449739, 2010;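 active = single-dose well whose peak fluorescence ratio is a statistical outlier from its plate by either plate-standardised score or position-corrected B-score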
CYP2C19 inh: blockers of cytochrome P450 2C19 activity – biochemical, luminescence, ADME assay, primary screen | P33261 | CYP2C19 Supersomes, luciferin-H EGE luminescence, 30 min | inhibition, % at 5 µM | 21% of 96,000 active | AID 778, 2007;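 active = CYP2C19 inhibition above a set limit at 5 µM in the primary screen, cut at about 50% in these data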;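 note: plate controls were negative control wells for no effect and 2.5 mM tranylcypromine positive control for full effect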
CYP2C9 inh: blockers of cytochrome P450 2C9 activity – biochemical, luminescence, ADME assay, primary screen; P11712; CYP2C9 Supersomes, luciferin-H conversion; inhibition, % at 5 µM; 20% of 96,000 active; AID 777, 2007;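 active = blocking of liver enzyme CYP2C9 beyond about 50% at 5 µM, limit read from the data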
CYP2C9 act: human CYP2C9 activators, primary screen, biochemical, luminescence; recombinant CYP2C9, luciferin-H conversion; stronger effect = higher value; factor 1 = untreated enzyme, 0 = blocked; activation factor at 5 µM; 1.4% of 96,000 active; AID 1024, 2008;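 active = activation factor of 2 or more for CYP2C9 at a 5 µM dose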;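 note: 0 = sulfaphenazole-blocked wells and 1 = vehicle-only wells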
The depositor's hits bear a star; x = no result given. Rows were chosen to be rich in hits. Some 27% of all compounds tested hit in one or more screens of this group.

SMILES | CYP2C19 act | Cav3 T inh | CYP2C19 inh | CYP2C9 inh | CYP2C9 act
O=C(c1ccccc1)c1nnc(-c2ccncc2)o1 | 0.3 | 0.0419 | 70.6* | 18.8 | 0.8
O=C(Nc1ccccc1)N1CCCC1 | 1.1 | 0.47 | -7.5 | 13.7 | 0.9
CC(=O)c1cccc(NC(=O)N2CCc3ccccc3C2)c1 | 0.3 | -2.33 | 68.3* | 56.5* | 0.4
COc1cnn(-c2ccccc2)c(=O)c1SCc1ccc(Cl)c(Cl)c1 | 0.5 | -4.49 | 54.2* | 52.1* | 0.5
Cc1nn(-c2ccccc2)c2c1P(=O)(O)/C(=C1\N(C)c3ccccc3C1(C)C)C=N2 | 1 | 0.0095 | 3.4 | 2.9 | 1
COC(=O)C1=C(C)NC(C)=C(C(=O)OC)C1c1ccc2ccccc2n1 | 0.2 | -0.721 | 76.7* | 50.2* | 0.5
CCOC(=O)C1CCCCN1Cc1cccc(F)c1 (stereo not drawn) | 0.1 | 1.13 | 88.6* | 29.2 | 0.7
CCOc1ccc(N(Cc2cc3cc(OC)ccc3[nH]c2=O)C(=O)C2CCCO2)cc1 (stereo not drawn) | 0.8 | -0.00543 | 20.2 | 67.8* | 0.3
CCOc1cc(C2C(C#N)=C(N)Oc3n[nH]c(C)c32)ccc1OCCN1CCOCC1 (stereo not drawn) | 1 | -0.385 | 3.1 | 0.2 | 1
Clc1ccc(OCCn2cnc3ccccc32)cc1 | 0.2 | -0.0258 | 83.5* | 76.9* | 0.2
CCOC(=O)c1cc(S(=O)(=O)N2CCN(C(=O)OCC)CC2)cn1C | 0.8 | 1.1 | 23.7 | 19.1 | 0.8
COc1ccc(C(=O)CSc2nnc(-c3ccccn3)n2Cc2ccco2)cc1 | 0.7 | -1.67 | 28.6 | 66.4* | 0.3
COc1ccc(NS(=O)(=O)c2ccc(NC(=S)NC(=O)C(C)C)cc2)cc1 | 0.2 | x | 79.1* | 64.5* | 0.4
Cc1ccc2nc(N3C(=O)C(O)=C(C(=O)c4cc5ccccc5o4)C3c3cccs3)sc2c1 (stereo not drawn) | 1.2 | x | -19.2 | -8.5 | 1.1
Cc1ccc(N/C=C(/C#N)c2ccsc2)cc1 | 0.4 | -1.55 | 64.5* | 33.2 | 0.7
Cc1ccc(N2C(=O)CSCC2=O)cc1 | 1.1 | -2.55 | -9.2 | -24.0 | 1.2
C#CCOCCOCCOCCNc1nc(N2CCN(C(=O)Cn3cc(CCCCN)nn3)CC2)nc(N2CCN(C(=O)[C@H](C(C)C)n3cc(CCO)nn3)CC2)n1 | x | 0.0415 | x | x | x
CCCc1cc(=O)[nH]c(SCc2cc(C(=O)OC)c(C)o2)n1 | 0.2 | -1.42 | 77.3* | 86.9* | 0.1
CN(C)C(=O)c1c(NC(=O)c2ccco2)sc2c1CCCCC2 | x | 0.309 | x | x | x
COc1ccc(-n2c(COc3cccc4ccccc34)nnc2SCC#N)cc1 | x | -2.22 | x | x | x
COc1cccc(S(=O)(=O)Nc2ccc3sc(C)nc3c2)c1 | 0 | x | 100.3* | 94.9* | 0.1
O=C(CCCCCn1c(=S)[nH]c2cc3c(cc2c1=O)OCO3)N1CCN(C2CCCCC2)CC1 | 0.7 | x | 30.1 | 80.9* | 0.2
Cc1cc2ncn(C(=O)c3c(-c4c(Cl)cccc4Cl)noc3C)c2cc1C | 0.3 | -0.554 | 72.1* | 68.7* | 0.3
Cc1cc(S(=O)(=O)Nc2ccc(C(=O)N3CCN(C(=O)c4ccco4)CC3)cc2)ccc1F | 0.9 | 0.568 | 13.3 | 46.5 | 0.5
O=S(=O)(NCc1ccco1)N1CCCCCC1 | 0.4 | 0.206 | 63.0* | 15.8 | 0.8
SMILES | CYP2C19 act | Cav3 T inh | CYP2C19 inh | CYP2C9 inh | CYP2C9 act
OC(CNc1nc2ccccc2s1)c1ccccc1 (stereo not drawn) | 0.1 | -0.696 | 94.6* | 69.5* | 0.3
COc1ccc(N(CC(=O)NCc2ccco2)S(C)(=O)=O)cc1OC | 0.2 | 0.658 | 82.8* | 49.5 | 0.5
O=C(/C=C\Nc1ccc2c(c1)OCO2)c1ccccn1 | 0.4 | -0.0354 | 57.1* | 31.0 | 0.7
COc1ccc(CCC(=O)N2CCN(S(=O)(=O)c3ccc4ccccc4c3)CC2)cc1 | 0.6 | -0.0926 | 35.4 | 17.8 | 0.8
COc1ccc(Cl)cc1N(CC(=O)Nc1cccc(SC)c1)S(C)(=O)=O | 0.1 | -2.84 | 90.6* | 71.5* | 0.3
O=C(O)CC1Oc2ccc(Cl)cc2NC1=O (stereo not drawn) | 0.9 | 0.82 | 7.7 | 55.4* | 0.4
COc1ccccc1C(=O)NCc1ccc2c(c1)OCO2 | 0 | 0.95 | 95.1* | 52.3* | 0.5
O=C1c2ccccc2C(O)N1c1cccnc1 (stereo not drawn) | 1.2 | -0.475 | -17.6 | -13.3 | 1.1
COc1cccc(OCC(=O)Nc2ccccc2NC(C)=O)c1 | 0.2 | x | 76.0* | -2.2 | 1
CCCCC1=CC2=C(c3ccco3)C(=O)C(C)(OC(=O)c3ccc(OC)cc3)C(=O)C2=CN1C1CCCCC1 (stereo not drawn) | x | -0.833 | x | x | x
Cc1ccc(C(C(=O)NCc2ccco2)N(C(=O)Cn2nnc3ccccc32)c2ccccc2)o1 (stereo not drawn) | 0.7 | x | 25.6 | 6.9 | 0.9
O=C(NCCCN1CCCC1)c1cccc(N2CCCC2=O)c1 | x | 1.27 | x | x | x
O=S(=O)(Nc1ccc(Cc2ccncc2)cc1)c1cccs1 | 0 | -0.00804 | 99.7* | 99.2* | 0
O=S(=O)(NC1=NCCCCC1)c1cccs1 | 1 | -0.105 | 1.8 | -13.9 | 1.1
Cc1nc2ccc(NC(=O)c3ccc(F)c(S(=O)(=O)N4CCOCC4)c3)cc2s1 | 0.8 | x | 17.7 | 27.0 | 0.7
COC(=O)c1ccc(C)c(NC(=O)c2nn(C)c(=O)c3ccccc23)c1 | 0.9 | 0.803 | 12.0 | 45.1 | 0.5
Cc1cc(C)c2c(c1)NC(=O)C2(O)CC(=O)c1cccs1 (stereo not drawn) | 0.5 | 0.176 | 54.4* | -31.8 | 1.3
COc1ccc(NC(=O)CN2CCN(S(=O)(=O)c3ccc(C(C)C)cc3)CC2)cc1OC | 0.6 | -0.912 | 44.3 | 41.3 | 0.6
COCCNC(=O)c1c(N)n(CCC2=CCCCC2)c2nc3ccccc3nc12 | 0.1 | -2.06 | 91.6* | 95.6* | 0
Cc1nc2ccc(C(=O)O)cc2c2c1CC(C)S2 (stereo not drawn) | 1.1 | x | -13.6 | -10.1 | 1.1
O=C(CSc1ncnc2ccccc12)Nc1ccc2c(c1)OCO2 | 0.4 | -0.775 | 61.5* | 40.0 | 0.6
COC(=O)C1=CN(C2CC2)C=C(C(=O)OC)C1c1ccccc1OC | 0.3 | -0.59 | 70.0* | 65.8* | 0.3
C/C(N)=C(/C#N)C(=O)CSc1nnc(-c2ccccc2Br)o1 | 0 | -0.0678 | 95.5* | -13.2 | 1.1
CCOC(=O)CC1C(=O)NCCN1S(=O)(=O)c1ccccc1Cl (stereo not drawn) | 0.8 | 0.0964 | 16.5 | -3.4 | 1
Cc1cc(C)nc(N2CCC(C(=O)Nc3ccc4c(c3)CCC4)CC2)n1 | 1 | 0.0265 | 3.2 | -8.9 | 1.1
